Source: PubChem (National Center for Advancing Translational Sciences (NCATS))
The list is not random: actives were taken first. Their share in the collection is about 7.3%.
VACV Venus inh: qHTS for Stage-Specific Inhibitors of Vaccinia Orthopoxvirus: Venus Reporter Primary qHTS. AID 720580, 2013. 0.46% of 330,000 active. Potency, µM (doses to about 36.5 µM), most hits filed as inhibitors. Vaccinia virus Venus reporter expression, fluorescence; calls by dose curve; tested in A549 cells; further: nearly all actives have a fitted effect of over 30% in size
VACV mCherry inh: qHTS for Stage-Specific Inhibitors of Vaccinia Orthopoxvirus: mCherry Reporter Primary qHTS; Vaccinia virus mCherry reporter infection, fluorescence; Potency, µM (top dose mostly 36.5 µM), most hits filed as inhibitors; 0.63% of 310,000 active; AID 720579, 2013; calls by dose curve; tested in A549 cells; further: nearly all actives have a fitted effect of over 35% in size
HCV inh: qHTS Assay for Inhibitors of Hepatitis C Virus (HCV). Huh7.5.1 HCVcc-Cre infection, luciferase reporter, 44 h. Potency, µM (top dose mostly 41.8 µM), hits mostly inhibitors. 3.4% of 340,000 active. AID 651820, 2012; active means well fitted inhibition curve with a large enough effect; inconclusive means small, poorly fitted or top-dose-only effect, or another doubt; inactive means no such curve, though single readings can be large or run the other way
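Infectious HCV cell culture screen: compound-treated cells (1,000/well, pre-plated 4 h) are infected with HCVcc-Cre at roughly 0.5 moi and grown 44 h. Infection is quantified by luciferase signal after 15 min substrate incubation at room temperature.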
HCMV antiviral: qHTS Assay for inhibitors of the human cytomegalovirus (HCMV) | 4.5% of 410,000 active | activity change, negative = inhibition, % at 57.5 µM | HFF cells, HCMV-luciferase reporter, 72 h; active compounds read low; in the data active means activity change below about -60%; inconclusive means no clear call, values can overlap the other calls; inactive means above about -39%
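HFF cells seeded 16 h at 37C, treated with compounds, infected with luciferase-reporter HCMV at MOI 1 PFU/cell; luciferase read at 72 h post infection, normalized to buffer-only and Salinomycin controls.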
FMDV antiviral: High Throughput Screening for Foot and Mouth Disease Virus Antivirals; FMDV antiviral cell-based qHTS; Potency, µM (doses to about 57.9 µM), most hits filed as inhibitors; 1.2% of 410,000 active; calls by dose curve; tested in HEK293T cells; further: read-out not given here; nearly all actives have a fitted effect of over 45% in size
Hits are given with their value.

`C[C@@H]1CN(Cc2ccc3c(c2)CN(Cc2cccc4cccnc24)CCO3)C[C@H](C)O1` gave VACV Venus inh inactive, VACV mCherry inh inactive and FMDV antiviral inactive.
CN(C)CCn1c(=O)n(Cc2ccco2)c(=O)c2c3c(sc21)CCCCC3 was read as HCV inh inconclusive, HCMV antiviral inactive and FMDV antiviral inactive.
Screening Cc1cccc(C)c1NC(=O)CSc1nc(-c2cccs2)cc(C(F)(F)F)n1 returned VACV Venus inh inactive, VACV mCherry inh inactive, HCMV antiviral inconclusive and FMDV antiviral inactive.
Screening CCC1CCCCN1S(=O)(=O)c1cc2c(cc1C)NC(=O)CO2 (stereo unspecified) returned VACV Venus inh inactive, VACV mCherry inh inactive, HCMV antiviral inactive and FMDV antiviral inactive.
C=C1C=C(C)n2ncc(C(=O)Nc3ccc(C)cn3)c2N1 was read as VACV Venus inh inactive and VACV mCherry inh inactive.
CC(C)(C)c1ccc(C(=O)Nc2cccc3c(=O)[nH][nH]c(=O)c23)cc1 was read as VACV Venus inh inactive, VACV mCherry inh inactive, HCV inh inconclusive, HCMV antiviral -69 and FMDV antiviral 4.5µM.
`Cc1cccc(NC(=O)C2CCN(S(=O)(=O)c3ccc(F)cc3)CC2)c1C` gave VACV Venus inh inactive, VACV mCherry inh inactive, HCMV antiviral inactive and FMDV antiviral inactive.
`CCCOc1ccc(C(=O)Nc2ccc(CN3CCOCC3)cc2)cc1` gave VACV Venus inh inactive, VACV mCherry inh inactive, HCV inh inconclusive, HCMV antiviral inconclusive and FMDV antiviral inconclusive.
For CCN(CC(=O)NCc1ccc(Cl)cc1)C(=O)c1ccc2cc(OC)ccc2c1 the results were VACV Venus inh inactive, VACV mCherry inh inactive, HCV inh inconclusive, HCMV antiviral inactive and FMDV antiviral inactive.
O=[N+]([O-])c1ccc2c(c1)oc1ccccc12 was read as HCV inh inactive, HCMV antiviral -93 and FMDV antiviral inactive.
Screening O=C(O)CC12CC3CC(C1)CC(n1ncc(NCc4ccco4)c(Cl)c1=O)(C3)C2 returned VACV Venus inh inactive, VACV mCherry inh inactive, HCV inh inactive, HCMV antiviral inactive and FMDV antiviral inactive.
Screening COc1cc(/C=C2\SC(=S)N(CCC(=O)Nc3ccccc3)C2=O)cc(OC)c1OC returned VACV Venus inh inactive, VACV mCherry inh inactive, HCV inh inactive, HCMV antiviral inactive and FMDV antiviral inactive.
COc1cc(C(=O)Nc2nc3c(s2)Cc2c(Br)ccc(OC)c2-3)cc(OC)c1OC was read as VACV Venus inh inactive, VACV mCherry inh inactive, HCMV antiviral inactive and FMDV antiviral inactive.
`COc1ccccc1C1CN(Cc2cccn2-c2ncccn2)Cc2ccccc2O1` (stereo unspecified) gave VACV Venus inh inactive, VACV mCherry inh inactive and FMDV antiviral inactive.
`COc1ccc(CCN(C)Cc2ccc(OC)c(OCc3ccccc3)c2)cc1OC` gave HCV inh inactive, HCMV antiviral inactive and FMDV antiviral inactive.
For O=C(Nc1cccc(Cl)c1)Nc1cc(S(=O)(=O)N2CCCCC2)ccc1Cl the results were VACV Venus inh inconclusive, VACV mCherry inh inactive, HCV inh 11µM, HCMV antiviral -99 and FMDV antiviral inconclusive.
Screening Cc1cc(C)n2nc(-c3sccc3-n3c(C)ccc3C)cc2n1 returned VACV Venus inh inconclusive, HCV inh 8.91µM, HCMV antiviral inactive and FMDV antiviral inactive.
Screening Cc1ccc(Nc2nc(N)nc(CN3CCN(Cc4ccc5c(c4)OCO5)CC3)n2)cc1Cl returned HCV inh 32µM, HCMV antiviral inactive and FMDV antiviral inconclusive.
Screening Cc1ccc(S(=O)(=O)/C(=C/Cl)NC(=O)c2ccccc2)cc1 returned VACV Venus inh inconclusive, VACV mCherry inh inconclusive, HCV inh inconclusive, HCMV antiviral -66 and FMDV antiviral 14µM.
`O=C1/C(=C/c2cccs2)N=C(c2cccs2)N1Nc1ccccc1` gave VACV Venus inh inactive, HCV inh 14µM, HCMV antiviral inconclusive and FMDV antiviral inactive.
Cc1ccccc1CN1CCc2nnc(C(C)NC(=O)C3CCN(C)CC3)n2CC1 (stereo unspecified) was read as VACV Venus inh inactive, VACV mCherry inh inactive and FMDV antiviral inactive.
For O=C(N/N=C/c1ccccc1F)c1cccc2ccccc12 the results were HCV inh inactive, HCMV antiviral inactive and FMDV antiviral inactive.
Screening O=C(c1ccc(S(=O)(=O)N2CCOCC2)cc1)N1CCN(c2ccc(F)cc2)CC1 returned VACV Venus inh inactive, HCV inh inactive, HCMV antiviral inactive and FMDV antiviral inactive.
Screening CC(C)c1ccc(NC(=O)c2ccc3oc(=O)c(S(=O)(=O)c4ccc(F)cc4)cc3c2)cc1 returned VACV Venus inh inactive, VACV mCherry inh inactive, HCMV antiviral inactive and FMDV antiviral inconclusive.
Screening CCn1nc(C)cc1C(=O)NCC1Cc2cc(C)cc(-c3ccccc3C(=O)OC)c2O1 (stereo unspecified) returned VACV Venus inh inactive, VACV mCherry inh inactive and FMDV antiviral inactive.
Screening Cc1ccc(CSCCNC(=O)c2ccc(Cl)c(S(=O)(=O)N3CCOCC3)c2)cc1 returned HCV inh 22µM, HCMV antiviral inactive and FMDV antiviral inconclusive.
`Cc1[nH]c2ccccc2c1C(=O)COC(=O)c1c(-c2c(F)cccc2Cl)noc1C` gave VACV Venus inh inconclusive, VACV mCherry inh inactive, HCV inh inconclusive, HCMV antiviral -71 and FMDV antiviral 32µM.
Screening CCn1c(/C=C/c2ccc(F)cc2)nc2ccccc2c1=O returned HCV inh inactive, HCMV antiviral inactive and FMDV antiviral inactive.
CC(NC(=O)CCCn1c(=O)c2cccn2c2cccnc21)c1ccccc1 (stereo unspecified) was read as VACV Venus inh inactive, VACV mCherry inh inactive, HCMV antiviral -65 and FMDV antiviral inactive.
Screening CC1(c2ccccc2)NC(=O)N(CC(=O)N2CCc3ccccc32)C1=O (stereo unspecified) returned VACV Venus inh inactive, VACV mCherry inh inactive, HCMV antiviral inactive and FMDV antiviral inactive.
Screening Cc1ccc(S(=O)(=O)N(CC(=O)N2CCCCCC2)c2ccccc2F)cc1 returned VACV Venus inh inactive, VACV mCherry inh inactive, HCV inh inactive, HCMV antiviral -62 and FMDV antiviral inactive.
`C[C@H]1CC[C@]2(NC1)O[C@H]1C[C@H]3[C@@H]4CC[C@H]5C[C@@H](O)CC[C@]5(C)[C@H]4CC[C@]3(C)[C@H]1[C@@H]2C` gave VACV Venus inh inactive, VACV mCherry inh inactive and FMDV antiviral inactive.
CCOC(=O)c1cccc(C2=CC(=O)C[C@H](c3ccc(OC)c(OC)c3)C2)c1 was read as VACV Venus inh inactive, VACV mCherry inh inactive, HCV inh 12.6µM, HCMV antiviral inactive and FMDV antiviral 39.8µM.
O=C(Nc1ccccc1SC(=O)c1ccccc1)c1ccccc1 was read as VACV Venus inh inactive, VACV mCherry inh inactive, HCMV antiviral inactive and FMDV antiviral inactive.
Screening Nc1nc(Nc2ccccc2)nc(NC2CCCCC2)c1[N+](=O)[O-] returned VACV Venus inh inconclusive, VACV mCherry inh inconclusive, HCV inh 10µM, HCMV antiviral -79 and FMDV antiviral inactive.
For CCOc1ccc(NC(=O)c2ccc(NC(=O)N3CCSc4ncccc43)cc2)cc1 the results were VACV Venus inh inactive, VACV mCherry inh inactive, HCMV antiviral inconclusive and FMDV antiviral 32µM.
`NC(=O)c1ccc(NC(=O)COC(=O)c2c3c(nc4ccccc24)/C(=C\c2cccs2)CCC3)cc1` gave HCV inh inconclusive, HCMV antiviral inactive and FMDV antiviral inactive.
